Only some compounds are listed: those with a hit (about 14% of all), similar ones and a draw of the others.
MARV entry inh – inhibitors of Marburg virus binding or cell entry; Marburg virus pseudotyped entry inhibition, cell reporter; AID 540276; Potency, µM (highest dose often 37.8 µM), for the others: top-dose activity change, negative = inhibition, usual class: inhibitors; 1.8% of 300,000 active; calls by dose curve; tested in HEK293 cells; note: potency is the fitted concentration of half-maximal effect
HCMV inh – human cytomegalovirus inhibition. AID 1259415. activity change, negative = inhibition, % at 57.5 µM. 4.5% of 410,000 active. HFF cells, HCMV-luciferase reporter, 72 h; hits give low values; in the data active = activity change below about -60%; inconclusive = no clear call, values can overlap the other calls; inactive = above about -39%
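Luciferase read-out from HCMV-luciferase-infected HFFs (MOI 1 PFU/cell) 72 h post infection at 37C; compounds added after 16 h cell attachment; activity normalized between buffer-only basal and Salinomycin (10uM) inhibitor controls.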
HCV inh – blocks hepatitis C virus. Huh7.5.1 HCVcc-Cre infection, luciferase reporter, 44 h. Potency, µM (titrated, usually from 41.8 µM), without a hit: at the highest dose activity change, negative = inhibition, hits mostly inhibitors. 3.4% of 340,000 active; note: potency is the fitted concentration of half-maximal effect
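Cells (1,000/well) were plated 4 h before compound, then infected with HCVcc-Cre virus (~0.5 moi). After 44 h further culture, infection was read as luciferase luminescence following a 15 min substrate incubation at room temperature.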
Pf growth 48h – inhibits P. falciparum growth in the first generation, 48 h. 5.9% of 310,000 active. Potency, µM (doses to about 28.7 µM), for the others: at the highest dose activity change, negative = inhibition, usual class: inhibitors. AID 504832. P. falciparum luciferase growth in erythrocytes, 48 h; note: potency is the fitted concentration of half-maximal effect
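Parasite viability was followed by luminescence of a genomically integrated firefly luciferase. Cultures held 0.1% parasitemia at 2% hematocrit (final), incubated under 5% CO2 at 37 C.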
Lassa entry inh – blocks Lassa virus binding to or entry into cells; Lassa virus pseudotype entry inhibition, cell reporter; AID 540256; Potency, µM (doses to about 37.9 µM), for the others: at the highest dose activity change, negative = inhibition, most hits filed as inhibitors; 1.2% of 300,000 active; calls by dose curve; tested in HEK293 cells; note: potency is the fitted concentration of half-maximal effect; nearly all actives have a fitted effect of over 50% in size
Pf growth 96h – P. falciparum growth inhibition at 96 hours. P. falciparum luciferase reporter growth, 96 h. Potency, µM (series often up to 28.7 µM), for inactives: top-dose activity change, negative = inhibition, actives largely listed as inhibitors. 6.9% of 320,000 active. AID 504834; note: potency is the fitted concentration of half-maximal effect
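Readout is luminescence from an integrated firefly luciferase in P. falciparum. Red cells, 2% hematocrit and 0.05% parasitemia final, were cultured with compound through two parasite generations (96 hours) at 37 C, 5% CO2.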
Starred values were filed as active, the others as inactive; i = inactive; u = inconclusive; x = not tested or not shown; ! = repeats disagree; [ ] = another dose, or the depositor's remark. Unless noted, calls come from the whole dose curve; as a rule, active = well fitted inhibition curve with a large enough effect; inconclusive = small, poorly fitted or top-dose-only effect, or another doubt; inactive = no such curve, though single readings can be large or run the other way. % is set by controls: 0 for no effect and ±100 for the full control effect.

SMILES	MARV entry inh	HCMV inh	HCV inh	Pf growth 48h	Lassa entry inh	Pf growth 96h
COC(=O)[C@@H](N)Cc1ccc(O)c(O)c1	u	-16	u	u	14%	9.5µM*!
O=C(NCC1CCCO1)c1ccc(Oc2ccc([N+](=O)[O-])cc2Cl)cc1 (stereo not drawn)	x	0	34%	-3%	x	35%[1.15 µM]
COc1ccccc1NCc1cccn1-c1nnc(N2CCOCC2)s1	x	10	x	x	u	x
C[N+](C)(C)CC(=O)Nc1ccc(Cl)cc1C(=O)c1ccccc1	u	-7	8%	12µM*	4%	20%
O=C(CCCO)NNc1c2ccccc2nc2ccccc12	8%[46.1 µM]	-21	1µM*	1.5µM*	-5%	1.3µM*
CCOC(=O)C1CCCN(c2ccc(NC(=O)c3snc4c(=O)[nH]c(C)nc34)cc2)C1 (stereo not drawn)	u	49	-15%	u	-14%	0.93µM*
Cc1ccc(NC(=O)c2cccc(Oc3ccc([N+](=O)[O-])cc3)c2)c(C(=O)O)c1	x	49	13%	18%	x	-21%
CCN(CC)CCNC(=O)c1ccc(NC(=O)c2cccc(S(=O)(=O)N3c4ccccc4CC3C)c2)cc1 (stereo not drawn)	x	-28	11µM*	16%	x	-25%
CCOC(=O)c1ccc(NC(=O)c2cccc(S(=O)(=O)N3c4ccccc4CC3C)c2)s1 (stereo not drawn)	u	-69*	u	12µM*	u	u
O=c1c2c3c(sc2nnn1Cc1ccc(Br)cc1)CCCC3	-10%[46.1 µM]	6	x	x	-2%[46.1 µM]	x
CCCCc1c(-c2ccccc2OC)ncn1CCc1cccc(F)c1	x	-10	x	x	x	x
O=S1(=O)N=C(Nc2nc3c(s2)CCCC3)c2ccccc21	u	55	-7%	282%	7.1µM*	8%
O=c1[nH]c(CSc2cccc[n+]2[O-])nc2ccccc12	x	3	18%	13µM*	x	u
CCOC(=O)N/N=C/c1c(C)c(C(=O)c2ccc(F)cc2)n2ccccc12	8%[46.1 µM]	u	20%	u	0%	-70%
CCCCNC(=S)N=Nc1c(O)[nH]c2ccccc12	u	-15	0%	u	-30%[46.1 µM]	9.3µM*
O=[N+]([O-])c1cccc2c(N3CCCC3)ccnc12	u	-106*	3.5µM*	u	u	86%
COc1ccc(OCC(=O)N2CCN(c3cccc(Cl)c3)CC2)cc1	u	-24	-13%	x	-9%	u
O=C(NN=Cc1c(O)ccc2ccccc12)C1CC1	u	-26	u	x	u	x
COc1cc(NCCCC(C)N)c2ncccc2c1 (stereo not drawn)	3.5µM*	-107*	u	0.26µM*	u	0.85µM*
Cn1c(=O)c2c(nc(NC3CCCCC3)n2CC(O)COc2ccccc2)n(C)c1=O (stereo not drawn)	u	12	0%	10µM*	u	14%
O=c1[nH]c(Nc2ccc3c(c2)OCCO3)nnc1Cc1ccccc1	22%[46.1 µM]	-73*	-2%	u	-18%	6%
CCOC(=O)[C@H]1[C@H]2COc3ccc(Cl)cc3[C@@H]2N2C(=O)c3ccc(F)cc3NC(=O)[C@@]12C	x	-3	-26%	12µM*	x	u
COc1cccc(NC(=O)c2oc3ccccc3c2NC(=O)c2ccc(F)c(F)c2)c1	0%[46.1 µM]	-7	x	x	22%[46.1 µM]	x
CC(NS(=O)(=O)c1cccc(C(=O)N(C)Cc2ccc(N3CCOCC3)cc2)c1)c1ccccc1 (stereo not drawn)	x	0	-14%	x	x	x
COC(=O)c1ccccc1NC1=C/C(=N\S(=O)(=O)c2cccs2)c2ccccc2C1=O	3.7µM*	-30	8.9µM*	x	4.5µM*	0.66µM*
SMILES	MARV entry inh	HCMV inh	HCV inh	Pf growth 48h	Lassa entry inh	Pf growth 96h
O=c1[nH]c2ccccc2n1C1CCN(C(c2cc3ccccc3o2)c2nnnn2Cc2ccccc2)CC1 (stereo not drawn)	x	-101*	x	x	x	x
COc1ccc(/C=N/NC(=O)c2ccc3c(c2)NC(=O)C(C)(C)O3)cc1OC	2%[46.1 µM]	-20	8%	-1%	-21%	6%
COc1ccc(OC)c(-c2nnc3n2N=C(c2ccc(OC)c(OC4CCOC4)c2)CS3)c1 (stereo not drawn)	x	-75*	x	x	x	x
N#Cc1c(Cl)nc2c(c1C#N)CCCC2	16%	-75*	-20%	8%	9%	-7%
Cc1ccc(-c2nc(CSCC(=O)NCC3CCCO3)c(C)o2)cc1 (stereo not drawn)	1%[46.1 µM]	-30	-24%	19%	4%[46.1 µM]	u
COc1ccc(Sc2ccc(NC(=O)c3ccccc3Cl)cc2C#N)cc1	u	-26	11µM*	17%	u	13%
COC(=O)C(Cc1ccccc1)N1CCS(=O)(=O)CC1 (stereo not drawn)	17%[46.1 µM]	-69*	-6%	2%	8%	0%
CC1COCC(C)N1C1=C(Cl)C(=O)c2ccccc2C1=O (stereo not drawn)	u	91	11µM*	x	u	x
CCN1/C(=C\C=C2\C(=O)N(c3ccccc3)C(=S)N2C)Sc2ccccc21	15%[46.1 µM]	-64*	-16%	-4%	u	77%[5.75 µM]
COc1cc(/C=N/NC(=O)c2ccccn2)ccc1OC(=O)c1ccc(Br)cc1	13%	-13	x	46%	-15%	14%
CCOc1cc(C2NCc3ccccc3-n3cccc32)ccc1O (stereo not drawn)	u	11	-6%	2.6µM*	-14%	-26%
CCn1c(CNC(=O)COc2ccc(C(C)C)cc2)nnc1SCC(=O)Nc1ccc(F)cc1	-13%	-16	u	x	u	8.3µM*
Cc1cc(C)cc(NC(=O)CSc2oc(-c3cccs3)nc2S(=O)(=O)c2ccccc2)c1	-20%[46.1 µM]	1	x	x	u	x
CCO[C@H]1OC(C(=O)N2CCN(Cc3ccc4c(c3)OCO4)CC2)=C[C@@H](c2ccc3c(c2)OCO3)[C@@H]1CCCO	x	-13	-18%	5.9µM*	x	13µM*
COc1ccc(-c2c3c(=O)n(C)c(=O)n(C)c3c3n2-c2ccccc2NC3c2ccc(O)cc2O)cc1 (stereo not drawn)	9%[46.1 µM]	1	x	x	1%[46.1 µM]	x
O=C(CN1C(=O)S/C(=C\c2ccccc2)C1=O)NNC(=O)c1ccccc1O	7%	-24	0%	6%	u	13%
CCOC(=O)c1ccccc1NC(=O)N1CCOc2ccc(Cl)cc21	x	-61*	x	x	8%[46.1 µM]	x
CCOC(=O)c1cc(C#N)c(SCc2cccc3ccccc23)nc1C	-3%	-22	-43%	x	-14%	9.3µM*
COc1ccc(N2CCN(C(=O)c3ccc(C)c(NC(=O)c4nsc5ccccc45)c3)CC2)cc1	x	44	x	x	18%[46.1 µM]	x
CCn1c(SCCOc2ccccc2F)nc2ccccc21	x	-35	x	x	6%[46.1 µM]	x
COC(=O)C1=C(c2ccccc2)C[C@@H]2CC[C@H]1N2C(=O)NCc1ccccc1	x	56	-22%	x	x	x

Source: PubChem (National Center for Advancing Translational Sciences (NCATS))
